Measurements from PubChem BioAssay (EPA / NIEHS).
Calls of active or inactive are those of the source. Rule for the calls: active = hit-call score of the fitted dose curve at least 0.9, where 1 is the maximum; inactive = score below 0.9.

test: CCTE_Shafer_MEA_dev_correlation_coefficient_mean: CCTE's Neural Network Formation Assay for Mean Correlation Coefficient, Shafer Lab (AID 2284093);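 for AC50: well mean pairwise spike train correlation integrated as AUC over recording days 5 to 12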
Procedure: CCTE_Shafer_MEA_dev assay is conducted using Axion Biosystems 48 well microelectrode array (MEA) plates and Maestro recording system. Each well of the MEA plate contains a grid of 16 microelectrodes embedded in the culture surface. Electrically active cells, such as neurons, can be cultured over the electrodes, and electrical activity in these cells can be recorded extracellularly. The spontaneous firing of neurons is captured from each electrode on a microsecond timescale providing both temporally and spatially precise data. […] The CCTE_Shafer_MEA_dev assay uses primary cultures of rat cortical neurons. Recordings are made on days post-plating 5, 7, 9 and 12. As these cultures mature over time, neural networks develop functional activity and form cohesive networks in which electrical activity can be highly coordinated. CCTE_Shafer_MEA_dev_correlation_coefficient_mean is 1 of 19 assay components of the CCTE_Shafer_MEA_dev assay. It measures the correlation coefficent of spikes (action potential firings) between every pair of electrodes in a well during a recording in a microelectrode array (MEA) using Axion Biosystems Maestro 768 channel amplifier with the AxIS adaptive spike detector. The pairwise correlations are averaged across active electrodes to report a well-mean value. To collapse across multiple recordings made on days post-plating 5, 7, 9 and 12, the trapezoidal area-under-the-curve of the component is calculated.Data from the assay component CCTE_Shafer_MEA_dev_correlation_coefficient_mean was analyzed into 1 assay endpoint. This assay endpoint, CCTE_Shafer_MEA_dev_correlation_coefficient_mean, was analyzed in the negative analysis fitting direction relative to DMSO as the negative control and baseline of activity. Using a type of functional reporter, gain or loss-of-signal activity can be used to understand electrical activity.
On the day prior to culture, each well was coated thoroughly with 150 uL of 0.05% polyethyleneimine (PEI, Sigma Cat P3143) in 50 mM HEPES (Sigma Cat H7523) at a pH of 8. The plate was incubated at 37C for one hour. PEI was rinsed out with 500 uL of sterile water three times. Plates were stored at 4C until the day of culture. This culture was plated at a seeding density of 1.5 x 10^5 cells/well on a 48-well MEA plate, prepared as described above. Cells were administered via a 25 uL media/laminin ([…]; Sigma Cat L2020-1MG) drop directly onto the microelectrode array, as adding the cells with the laminin results in better attachment than pre-coating with laminin. After 2 hours, an additional 475 uL of cortical media was added and the cells returned to the incubator. Exposure starts at day 0 of plating and is continued over twelve days of network development until the experiment is terminated. Cells are fed with fresh medium on DIV 5 and 9, following the recordings on those days. The entire volume of media in the well is exchanged and any vehicle or compound treatment is renewed. Complete details are found in OP-NHEERL/ISTD/SBB/TJS/2015-03-r0 (available on request, email shafer.tim@epa.gov). Measurement of the electrical activity is non-invasive, and recordings can be made from the same plate over multiple different days of the culture. In cortical neurons, this allows for the measurement of extracellular action potentials over the period during which networks form in the MEA plate.

SMILES	outcome	AC50
c1cc2c3c(c1)ccc1cccc(c13)C2	inactive	
C[C@@H]1CC[C@@H](C(C)(C)O)[C@H](O)C1	inactive	
CC(=O)N[C@@H](CC(=O)O)C(=O)O	inactive	
F	inactive	
C[C@@H]1CCO[C@H]2Cn3cc(C(=O)NCc4ccc(F)cc4F)c(=O)c(O)c3C(=O)N12		1.52 µM (active)
c1ccc2c(c1)ccc1c3ccccc3ccc21	inactive	
CCc1ccccc1	inactive	
BrC1CC(Br)CC(Br)CC(Br)CC(Br)CC(Br)C1 (stereo not drawn)		2.92 µM (active)
CN(C)CCCn1cc(C2=C(c3c[nH]c4ccccc34)C(=O)NC2=O)c2ccccc21		3.16 µM (active) [middle of 4 runs]
CCCCCC(C)(CC)C(=O)NC (stereo not drawn)	inactive	
Brc1cc(Br)c(Oc2cc(Br)c(Br)cc2Br)cc1Br	inactive	
[O]=[V]([OH])([OH])[OH]		13.6 µM (active)
CCCCCC=C(C)C(CC)CCO (stereo not drawn)	inactive	
Cc1[nH]n(C)c(=O)c1C(=O)c1ccc(C(F)(F)F)cc1S(C)(=O)=O	inactive	
CC(C)O	inactive	
CC(C)c1nn(C(=O)NC(C)(C)C)c(=O)n1N	inactive	
CC(CNC(=S)[S-])NC(=S)[S-].[Zn+2] (stereo not drawn)		19.7 µM (active)
O=C1CC2(CCCC2)CC(=O)N1CCCCN1CCN(c2ncccn2)CC1		25 µM (active)
